Screens: PubChem, National Center for Advancing Translational Sciences (NCATS)
An excerpt weighted towards active compounds, which were near 15% of everything screened.
RORgamma inh: ROR gamma (mouse) transcription inhibition; P51450; Drosophila S2 Gal4-RORgamma UAS-luciferase reporter, 20 h; Potency, µM (titrated, usually from 53.6 µM), without a hit: at the top dose activity change, negative = inhibition, usual class: inhibitors; 5.4% of 310,000 active; further: nearly all actives have a fitted effect of over 60% in size
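Compounds are pin-transferred onto Drosophila Schneider cells expressing a copper-inducible Gal4–ROR gamma transactivation domain fusion. After 1 hr, copper sulfate is added to 700 uM final; luciferase is read 20 hr later.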
DT40 TDP1 no CPT: qHTS for Inhibitors of human tyrosyl-DNA phosphodiesterase 1 (TDP1): qHTS in cells in absence of CPT; Potency, µM (highest dose often 46.2 µM), inactives show at the top dose activity change, negative = growth inhibition, most hits filed as inhibitors; DT40 Tdp1-/- hTDP1 cells, no CPT, ATP luminescence, 48 h; AID 686978, 2013; 15% of 420,000 active; further: nearly all actives have a fitted effect of over 55% in size
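A cellular qHTS used chicken DT40 cells lacking endogenous Tdp1 but carrying stably transfected human TDP1. Compounds were applied without camptothecin, and cell growth kinetics were judged by ATP-dependent luminescence after ≥48 hr.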
TDP1 cell CPT: growth inhibition of DT40 Tdp1-/-;hTDP1 cells with camptothecin (screen for TDP1 inhibitors) | Potency, µM (highest dose often 46.2 µM), for the others: top-dose activity change, negative = growth inhibition, most hits filed as inhibitors | chicken DT40 Tdp1-/-;hTDP1 cells + 20 nM CPT, ATP luminescence, 48 h | 12% of 420,000 active; further: nearly all actives have a fitted effect of over 55% in size
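Cell growth measured by CellTiter-Glo luminescence after a minimum 48 h, 37 C compound exposure with 20 nM CPT in Tdp1-knockout DT40 cells stably expressing hTDP1, seeded 400/well; qHTS titration format.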
ELG1 repair inh: blocks ELG1-dependent DNA repair in HEK293T cells; HEK293T ELG1-luciferase reporter, luminescence, 16 h; DNA damage induced by 5-fluorouridine; Potency, µM (doses to about 46.1 µM), for the others: at the top dose activity change, negative = inhibition, usual class: inhibitors; 2.3% of 330,000 active; further: nearly all actives have a fitted effect of over 55% in size
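DMSO vehicle served as the neutral condition. Each well held 2,000 cells given 5-fluorouridine plus compound; after 16 hr at 37 °C/5% CO2, ONE-Glo was added and luciferase measured 30 min later.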
Gal4-VP16 FLuc: inhibits Gal4-VP16 luciferase reporter, ROR gamma counter-screen | AID 2546 | Potency, µM (series often up to 53.6 µM), for the others: at the top dose activity, negative = inhibition, usual class: inhibitors | Drosophila S2 Gal4-VP16 UAS-luciferase, luminescence, 20 h | 3.5% of 310,000 active;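 further: Gal4-VP16 expression switched on by copper sulfate through the metallothionein promoter; nearly all actives have a fitted effect of over 50% in size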
ALOX12 inh: ALOX12 (human) lipoxygenase inhibition | P18054 | purified 12hLO, xylenol orange hydroperoxide absorbance | Potency, µM (titrated, usually from 108 µM), inactives show at the highest dose activity change, negative = inhibition, actives largely listed as inhibitors | 1.1% of 580,000 active
Target sequence (P18054 whole entry, looked up): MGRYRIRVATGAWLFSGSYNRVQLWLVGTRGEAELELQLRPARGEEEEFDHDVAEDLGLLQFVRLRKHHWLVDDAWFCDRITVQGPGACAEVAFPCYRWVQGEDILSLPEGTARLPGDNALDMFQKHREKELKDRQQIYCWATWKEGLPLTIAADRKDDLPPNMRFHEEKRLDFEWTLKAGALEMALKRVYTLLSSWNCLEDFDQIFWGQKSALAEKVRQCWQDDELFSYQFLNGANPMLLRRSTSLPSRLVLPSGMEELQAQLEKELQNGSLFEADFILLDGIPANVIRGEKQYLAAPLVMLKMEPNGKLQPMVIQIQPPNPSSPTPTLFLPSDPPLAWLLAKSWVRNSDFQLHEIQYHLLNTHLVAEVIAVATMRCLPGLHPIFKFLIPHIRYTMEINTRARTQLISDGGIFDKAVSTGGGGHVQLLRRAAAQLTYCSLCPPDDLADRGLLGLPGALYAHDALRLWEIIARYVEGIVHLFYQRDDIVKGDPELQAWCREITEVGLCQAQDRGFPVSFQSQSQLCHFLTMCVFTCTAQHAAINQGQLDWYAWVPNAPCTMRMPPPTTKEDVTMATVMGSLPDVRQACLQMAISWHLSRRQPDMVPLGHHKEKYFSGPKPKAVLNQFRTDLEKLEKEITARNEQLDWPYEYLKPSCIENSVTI
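Hydroperoxide product was detected by ferrous iron/xylenol orange as the 573 to 405 nm absorbance ratio. Arachidonic acid at 40 uM (final) was turned over for 30 min at room temperature by 150 nM human 12hLO, pH 7.0 Hepes buffer, after 15 min compound preincubation.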
The depositor's hits bear a star; i = inactive; ? = inconclusive; . = no result given; [ ] = remark or other dose. The call rests on the fitted dose curve; in most records, active means well fitted curve in the direction sought with a large enough effect; inconclusive means small, poorly fitted or top-dose-only effect, or another doubt; inactive means no such curve, though single readings can be large; an effect the other way counts as inactive or inconclusive. On the % scale 0 is the no-effect control and ±100 the full control effect; potency means the concentration at half of the fitted maximal effect.

SMILES	RORgamma inh	DT40 TDP1 no CPT	TDP1 cell CPT	ELG1 repair inh	Gal4-VP16 FLuc	ALOX12 inh
CCOc1ccccc1NC(=O)C1CCCN(S(=O)(=O)c2ccc3c(c2)C(C)(C)C(=O)N3C)C1 (configuration not stated)	-4%	?	18µM*	-1%	2%	13%[57.4 µM]
Cc1cc(-c2nn(-c3ccccc3F)cc2CN2CCCC(C#N)C2)c(C)s1 (configuration not stated)	.	.	.	.	.	17%
CCOC(=O)c1sc(Nc2ccccc2)nc1C(F)(F)F	.	.	.	.	.	40µM*
Cc1ccc(NC(=O)c2ccc(NC(=O)N3CCSc4ncccc43)cc2)cc1Cl	.	12µM*	16µM*	.	.	?
N#C/C(=C/c1ccc(-c2ccc(S(=O)(=O)N3CCOCC3)cc2)o1)C(=O)NC1CC1	.	15µM*	-107%	.	.	-18%
CCCCCn1nc(C(=O)Nc2cc(C)cc(C)c2)c2ccccc2c1=O	.	.	.	.	.	-11%
CCc1ccc(N2CN(Cc3cccnc3)Cn3c2nc(C)c(C)c3=O)cc1	.	.	.	.	.	19%
C=C(CN(C)C)C(=O)c1ccc(OC2OC(COC(C)=O)C(OC(C)=O)C(OC(C)=O)C2OC(C)=O)cc1 (configuration not stated)	.	0.58µM*	0.46µM*	.	.	?
O=C(Nc1ccc(Cl)cc1)N1CCC2(C1)C(=O)N(CCc1ccccc1)c1ccccc12 (configuration not stated)	.	.	.	.	.	33%
CCOc1ncccc1C(=O)Nc1ccc(C)c(S(=O)(=O)N2CCCCCC2)c1	.	?	18µM*	21µM*	.	50%
CCc1cc(N2CCC(NCCc3cccc(Cl)c3)CC2)nc(C)n1	.	.	.	.	.	32%
CN1C(=O)CCC2(CNC(=O)Nc3ccc4c(c3)OCCO4)CCC=C12 (configuration not stated)	.	.	.	.	.	26%
Cn1c(=O)c2c(nc(SCC(=O)Nc3ccc(OC(F)(F)F)cc3)n2Cc2cccc(C(F)(F)F)c2)n(C)c1=O	.	8.2µM*	10µM*	.	.	-18%
Cc1cc(C)c(C)c(S(=O)(=O)N2CCN(C(=O)CCc3c(C)nn(C)c3C)CC2)c1C	.	.	.	.	.	60%
Cc1ccc(-n2c(=S)[nH]c3c(oc4ccccc43)c2=O)cc1C	1.4µM*	-18%	-3%	?	1.8µM*	?
CC12CCC(=O)N1C(C(=O)NCCc1ccccc1)CS2 (configuration not stated)	7.9µM*	2%	-3%	4%	16µM*	2%
CC1(C)NC(=O)N(Cc2coc(-c3ccc(Cl)cc3)n2)C1=O	.	.	.	.	.	-1%
COc1ccc(-n2c(-c3ccc(C)cc3)n[nH]c2=S)cc1	1.4µM*	?	?	15%	3.2µM*	?
CCOC(=O)Cc1csc(NC(=O)c2cc(C)c(C)s2)n1	.	23µM*	?	8%	.	?
CC(=O)c1ccc(N2CCN(C(=O)C3CCCN(S(=O)(=O)c4cnc[nH]4)C3)CC2)cc1 (configuration not stated)	6%	-9%	-10%	16%	5%	-24%
CCCC(=O)NCCCc1nc2ccccc2n1C	-4%	3%	-15%	12%	1%	14%
COc1ccccc1NC(=O)Cn1nc2c(cc1=O)CN(C(C)=O)CC2	.	.	.	.	.	9%
COc1ccc2c(=O)c(Oc3ccc(C)cc3)c(C(F)(F)F)oc2c1	.	.	.	.	.	18%
Cc1cc(C(=O)COC(=O)C2=NNC(=O)CC2)c(C)n1-c1ccccc1	-34%	-13%	-24%	?	-15%	-3%
COc1ccc(NC(=S)NNC(=S)Nc2cccc(C(F)(F)F)c2)cc1	-1%	6.5µM*	5.8µM*	14%	-7%	?
SMILES	RORgamma inh	DT40 TDP1 no CPT	TDP1 cell CPT	ELG1 repair inh	Gal4-VP16 FLuc	ALOX12 inh
CCc1cccc2c1NC(=O)C2(O)CC(=O)c1ccc(Br)cc1 (configuration not stated)	.	.	.	.	.	-45%
CCOc1ccc(-c2nnn(CC(=O)c3ccc4c(c3)OCCO4)n2)cc1	?	16µM*	?	?	-13%	3%[57.4 µM]
CC(C)C(=O)NC(=S)Nc1ccc(NC(=O)c2cccc(Cl)c2)cc1	.	.	.	.	.	16µM*
O=C(CCCN1C(=O)C(c2ccccc2)Oc2cccnc21)NCc1ccccc1F (configuration not stated)	-3%	?	16µM*	10%	-2%	9%
CC(C)c1nc(SCC(=O)Nc2cccc(C(F)(F)F)c2)c2c(=O)n(C)c(=O)n(C)c2n1	?	3.7µM*	4.6µM*	?	?	5%
CC1CN(S(=O)(=O)c2cccc(C(=O)Nc3ccc(N4CCCCC4)cc3)c2)CC(C)O1 (configuration not stated)	.	-13%	1%	.	.	10%
CC(=O)c1ccc2noc(-c3ccc(C)cc3)c2c1	?	-11%	?	-14%	?	?
Cc1ccc2nc(-c3ccccn3)oc2c1	10µM*	?	?	?	?	36%
CCc1noc(C)c1C(=O)N1CCC(CCC(=O)NCc2cccc(C(F)(F)F)c2)CC1	.	.	.	.	.	16%
O=C(NCc1ccc(N2CCCC2=O)cc1)c1ccc(F)cc1	-1%	2%	2%	-3%	-8%	-2%
COc1ccc(-n2c(SCC(=O)Nc3cccc4ccccc34)nc(O)cc2=O)cc1	35µM*	-15%	0%	-3%	12%	?
COc1ccc(Nc2oc(-c3ccc(Cl)cc3)nc2C#N)cc1	?	2.9µM*	6.5µM*	?	-16%	?
CC(=O)N1c2ccccc2CCc2ccc(N)cc21	1%	-6%	1%	-12%	-6%	-6%
Cc1ccc(NC(=O)CN2C(=O)NC3(CCCC3)C2=O)cc1S(=O)(=O)N1CCCCC1	.	-24%	-9%	9%	.	?
Cc1cccc(NNC(=S)Nc2ccccc2)c1	.	2.6µM*	4.1µM*	.	.	?
Cc1ccc(C2CCN(C(=S)Nc3cccc(C)c3)C2)cc1 (configuration not stated)	7.9µM*	18µM*	?	16%	-7%	?
CCOC(=O)COc1ccc2c(C)c(C)c(=O)oc2c1C	.	.	.	.	.	-19%
COc1ccc(C(=O)N2[C@@H]3CC[C@H]2CC(NC(=O)c2ccncc2)C3)cc1F (some centres not stated)	.	.	.	.	.	10%
